Consider 25 compounds from PubChem BioAssay (Tox21).

Molecules are shown by their SMILES. Where “and” joins values, the source holds several entries; their conditions need not be identical. Identical values can stand only once. Some structures have more than one record in an assay (separate samples or runs), and their calls can disagree. Calls of active or inactive are those of the source. Unless noted, calls follow the shape of the dose curve; as a rule, active = well fitted curve in the direction sought with a large enough effect in the repeat runs; inconclusive = weak or mixed curves; inactive = no such curve, though single readings can be large; an effect the other way counts as inactive or inconclusive.

Assay [1] is described as follows: qHTS assay to identify small molecule antagonists of the thyroid receptor (TR) signaling pathway (AID 743065). Also: nearly all actives have a fitted effect of over 55% in size. Also: potency is read from the fitted curve at half-maximal effect. A digest of the protocol:
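Antagonism measured as loss of luciferase signal in GH3 cells stably carrying a TRE-luciferase reporter, co-treated with compound and T3 (1 nM final) for 23.5 h at 37 C. Viability was read in the same well by CellTiter-Fluor.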
(qHTS replaces the single test concentration by a dilution series.)

The test system of assay [2] is thyroid hormone receptor (rat, GH3 cells). In words: qHTS assay to identify small molecule agonists of the thyroid receptor (TR) signaling pathway (AID 743066; calls by dose curve).
For assay [3], the target named is Estrogen receptor (Homo sapiens) (UniProt P03372). In words: qHTS assay to identify small molecule antagonists of the estrogen receptor alpha (ER-alpha) signaling pathway (AID 743069; active = well fitted curve in the direction sought with a large enough effect in the signal ratio in the repeat runs, not every such curve was filed as active; inconclusive = weak or mixed curves, or effect the other way; inactive = no such curve, though single readings can be large or run the other way; the % refers to the signal ratio; also: potency is read from the fitted curve at half-maximal effect). A digest of the protocol: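 Antagonist mode: compounds in DMSO were co-added with 17beta-estradiol to ER-alpha-bla HEK293 cells (2% charcoal-stripped serum) and left 18 h at 37C. Reporter inhibition was measured as FRET fluorescence after 2 h LiveBLAzer substrate at room temperature.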
Estrogen receptor (Homo sapiens), sequence (P03372 whole entry, looked up): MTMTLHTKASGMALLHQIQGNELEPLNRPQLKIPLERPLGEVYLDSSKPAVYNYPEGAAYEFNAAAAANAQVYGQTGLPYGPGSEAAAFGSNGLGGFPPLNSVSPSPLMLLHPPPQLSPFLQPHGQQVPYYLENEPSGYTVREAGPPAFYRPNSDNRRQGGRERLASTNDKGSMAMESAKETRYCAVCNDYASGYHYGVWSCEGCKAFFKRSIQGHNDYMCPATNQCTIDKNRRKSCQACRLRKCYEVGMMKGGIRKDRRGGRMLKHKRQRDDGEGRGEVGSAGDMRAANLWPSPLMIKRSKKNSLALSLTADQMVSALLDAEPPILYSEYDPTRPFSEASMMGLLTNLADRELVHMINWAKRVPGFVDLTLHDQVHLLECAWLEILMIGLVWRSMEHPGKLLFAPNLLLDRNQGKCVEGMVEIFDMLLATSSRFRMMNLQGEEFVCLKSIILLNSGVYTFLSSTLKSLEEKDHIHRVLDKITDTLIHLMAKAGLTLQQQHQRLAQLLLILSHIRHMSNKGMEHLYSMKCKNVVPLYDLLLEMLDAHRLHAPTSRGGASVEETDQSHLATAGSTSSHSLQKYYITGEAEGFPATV

A short description of assay [4]: qHTS assay to identify small molecule antagonists of the estrogen receptor alpha (ER-alpha) signaling pathway - cell viability counter screen (AID 743074; calls by dose curve;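 also: HEK293 cells carrying ER-alpha-UAS-bla reporter stimulated with 17beta-estradiol; nearly all actives have a fitted effect of over 45% in size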).
In assay [5] the target is Estrogen receptor (Homo sapiens) (UniProt P03372). Nature of the assay: qHTS assay to identify small molecule agonists of the estrogen receptor alpha (ER-alpha) signaling pathway (AID 743075; calls by dose curve;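 also: HEK293 GripTite cells with ER-alpha and UAS-driven beta-lactamase reporter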).
The target is the same in assay [6]. In words: qHTS assay to identify small molecule agonists of the estrogen receptor alpha (ER-alpha) signaling pathway using the BG1 cell line (AID 743079). Also: nearly all actives have a fitted effect of over 20% in size. Also: potency is read from the fitted curve at half-maximal effect. The note with it: BG1Luc4E2 cells, ERE-luciferase agonist, 22 h; activation: at 70.3 µM (top of the series).
Assay [7] can be described thus: qHTS assay to identify small molecule antagonists of the estrogen receptor alpha (ER-alpha) signaling pathway using the BG1 cell line (AID 743080; calls by dose curve;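 also: BG1 cells stimulated with 17beta-estradiol alongside compound; nearly all actives have a fitted effect of over 25% in size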; also: potency is read from the fitted curve at half-maximal effect). A digest of the protocol:
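Quantitative HTS on the Tox21 10K library: BG1 cells with endogenous ER-alpha and ERE-luciferase reporter, 17beta-estradiol stimulation, 21.5 h compound exposure, luminescence endpoint with parallel fluorescence cytotoxicity counter-read.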

Assay [8] is described as follows: qHTS assay to identify small molecule antagonists of the estrogen receptor alpha (ER-alpha) signaling pathway using the BG1 cell line - cell viability counter screen (AID 743081).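 Also: compound given together with 17beta-estradiol as the ER stimulus; nearly all actives have a fitted effect of over 45% in size.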 Also: potency is read from the fitted curve at half-maximal effect.
A short description of assay [9]: qHTS assay to identify aromatase inhibitors - cell viability counter screen (AID 743084).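 Also: cells stimulated with testosterone during compound exposure; nearly all actives have a fitted effect of over 55% in size.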 Also: potency is read from the fitted curve at half-maximal effect.
The target of a further assay is Aromatase (Homo sapiens) (UniProt P11511). In words: qHTS assay to identify aromatase inhibitors (AID 743083). Also: nearly all actives have a fitted effect of over 55% in size. Also: potency is read from the fitted curve at half-maximal effect.
Aromatase (Homo sapiens), sequence (P11511 whole entry, looked up): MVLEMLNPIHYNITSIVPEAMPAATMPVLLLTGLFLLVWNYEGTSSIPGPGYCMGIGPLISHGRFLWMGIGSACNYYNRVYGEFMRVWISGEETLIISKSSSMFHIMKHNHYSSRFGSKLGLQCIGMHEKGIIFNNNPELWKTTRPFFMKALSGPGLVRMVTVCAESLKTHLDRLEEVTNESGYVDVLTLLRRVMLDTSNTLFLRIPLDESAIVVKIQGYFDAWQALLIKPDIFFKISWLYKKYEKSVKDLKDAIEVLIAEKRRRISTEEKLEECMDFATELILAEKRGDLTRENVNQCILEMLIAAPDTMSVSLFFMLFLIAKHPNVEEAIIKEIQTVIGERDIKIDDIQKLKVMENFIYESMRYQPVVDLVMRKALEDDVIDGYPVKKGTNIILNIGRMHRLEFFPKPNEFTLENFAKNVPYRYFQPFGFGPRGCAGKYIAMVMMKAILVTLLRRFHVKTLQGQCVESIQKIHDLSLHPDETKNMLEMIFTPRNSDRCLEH

As to `Cc1cc(C)c(N)cc1C`, the Potency result in assay [1], in assay [3], in assay [4], in assay [5], in assay [6] and in [7] was “inactive” throughout. The Potency entry in [8] and in assay [9] was “inactive” throughout. Besides, the compound was called inactive in [2].

For `C=C(C)CCCC(C)CCO` (stereo not drawn), the Potency entry in assay [1], in [3], in [4], in assay [5], in assay [6] and in assay [8] was “inactive” each time. For the same compound, the Potency entry (in the assay with Aromatase (Homo sapiens); in assay [9]) was “inactive” each time. Moreover, the compound was called inactive in assay [2].

In the case of `CN1C(C(=O)Nc2ccccn2)=C(O)c2sccc2S1(=O)=O`, the Potency result in [1], in assay [3], in assay [4], in assay [5], in assay [6] and in assay [7] was “inactive” in each case. Moreover, the Potency result (with Aromatase (Homo sapiens); in [9]) was “inactive” throughout. In addition, the outcome in [2] was inactive.

Turning to `CC(C)(C)C(=O)C(=O)O`, the Potency entry in [1], in assay [3], in assay [4], in assay [5], in assay [6] and in [8] was “inactive” in each case. For the same compound, the Potency result (with Aromatase (Homo sapiens); in assay [9]) was “inactive” each time. Also, in assay [2], the call was inactive.

Consider `CC(=O)Nc1cc(S(=O)(=O)O)cc2cc(S(=O)(=O)O)c(N=Nc3ccccc3)c(O)c12`, for which the Potency result (in assay [1]; in assay [3]; in assay [4]; in assay [5]; in the assay with Aromatase (Homo sapiens)) was “inactive” throughout. In addition, the call in [2] was inactive. Besides, the results for the Potency in assay [8] and in [9] were 8.63 µM (active) and 24.3 µM (active), respectively.

As to `CCC(C)COC(C)=O` (stereo not drawn), the Potency result in [1], in [3], in assay [4], in assay [5], in [6] and in assay [7] was “inactive” throughout. For the same compound, the Potency entry (in [8]; with Aromatase (Homo sapiens); in [9]) was “inactive” throughout. Further, the compound was classed as inactive in [2].

On to `C=C1C[C@@]23CC[C@H]4[C@@](C)(CCC[C@@]4(C)C(=O)O[C@@H]4O[C@H](CO)[C@@H](O)[C@H](O)[C@H]4O)[C@@H]2CC[C@]1(O[C@@H]1O[C@H](CO)[C@@H](O)[C@H](O[C@@H]2O[C@H](CO)[C@@H](O)[C@H](O)[C@H]2O)[C@H]1O[C@@H]1O[C@H](CO)[C@@H](O)[C@H](O)[C@H]1O)C3`, for which the Potency entry in [1], in assay [3], in assay [4], in assay [5], in assay [6] and in assay [7] was “inactive” each time. The Potency entry (in the assay with Aromatase (Homo sapiens); in assay [9]) was “inactive” throughout. In addition, the outcome in [2] was inactive.

As to `C1COC1`, the Potency entry (in assay [1]; in [3]; in assay [4]; in [5]; in [8]; in the assay with Aromatase (Homo sapiens)) was “inactive” in each case. Besides, the Potency result in assay [9] was “inactive”. Besides, the outcome in assay [2] was inactive.

With `COc1cc(N)c(Cl)cc1C(=O)NC1CCN(CCCOc2ccc(F)cc2)CC1OC` (stereo not drawn), the Potency in assay [1] was 11.4 µM (active). The compound was classed as inactive in assay [2]. Further, the Potency entry (in assay [3]; in assay [4]; in assay [5]; with Aromatase (Homo sapiens); in assay [9]) was “inactive” in each case.

Take `Nc1cccc2c1CN(C1CCC(=O)NC1=O)C2=O` (stereo not drawn): the Potency entry in assay [1], in [3], in [4], in assay [5], in assay [6] and in assay [8] was “inactive” in each case. In addition, the Potency result (with Aromatase (Homo sapiens); in assay [9]) was “inactive” in each case. Moreover, in assay [2], the compound was called inactive.

For `CCC=CC#N`, the Potency result in [1], in assay [3], in assay [4], in assay [5], in assay [6] and in [8] was “inactive” throughout. Further, the Potency entry (with Aromatase (Homo sapiens); in assay [9]) was “inactive” in each case. Further, the outcome in assay [2] was inactive.

`Oc1cc2c(cc1O)[C@H]1c3ccc(O)c(O)c3OC[C@@]1(O)C2`: the Potency in assay [1] is 49.2 µM (active); in assay [8] it was 49.2 µM (active); in the assay with Aromatase (Homo sapiens), 24.6 µM (active); in assay [9], 24.6 µM (active). Moreover, in [2], the compound was called inactive. In addition, the Potency result in assay [3], in assay [4] and in assay [5] was “inactive” in each case.

Regarding `Cc1cc(C)cc(N)c1`, the Potency entry in assay [1], in assay [3], in assay [4], in assay [5], in assay [6] and in assay [7] was “inactive” in each case. For the same compound, the Potency entry (in assay [8]; with Aromatase (Homo sapiens); in assay [9]) was “inactive” in each case. In [2], the call was inactive.

In the case of `O=C(O)CCC(=O)C(=O)O`, the Potency entry in assay [1], in assay [3], in [4], in assay [5], in assay [6] and in assay [8] was “inactive” throughout. Further, the Potency result (in the assay with Aromatase (Homo sapiens); in assay [9]) was “inactive” each time. Moreover, the compound was classed as inactive in assay [2].

Regarding `CC(CO)CO`, the Potency result in assay [1], in [3], in [4], in assay [5], in assay [6] and in [8] was “inactive” in each case. Further, the Potency result (with Aromatase (Homo sapiens); in [9]) was “inactive” in each case. The call in assay [2] was inactive.

With `C=CC(=O)[O-].C=CC(=O)[O-].[Zn+2]`, the Potency result in assay [1], in assay [3], in assay [4], in assay [5], in [6] and in assay [8] was “inactive” each time. The Potency result (with Aromatase (Homo sapiens); in assay [9]) was “inactive” in each case. In addition, the call in [2] was inactive.

`C(=C\c1ccccc1)/c1ccccc1`: the Potency entry (in assay [1]; in assay [3]; in assay [4]; in assay [5]; in assay [8]; in the assay with Aromatase (Homo sapiens)) was “inactive” in each case. For the same compound, the Potency result in assay [9] was “inactive”. The outcome in assay [2] was inactive. The Potency in assay [6] was 60.6 µM (active).

As to `O=C(O)CCCCCCCCCCCBr`, the Potency entry in assay [1], in [3], in assay [4], in assay [5], in [6] and in assay [8] was “inactive” in each case. Moreover, the Potency entry (with Aromatase (Homo sapiens); in assay [9]) was “inactive” each time. In addition, the compound was called inactive in assay [2].

For `CCOC(C)=O`, the Potency entry in assay [1], in [3], in [4], in assay [5], in assay [6] and in [8] was “inactive” each time. The Potency entry (in the assay with Aromatase (Homo sapiens); in assay [9]) was “inactive” each time. Besides, in assay [2], the call was inactive.

As for `C=COCC(C)C`, the Potency result in assay [1], in assay [3], in assay [4], in [5], in assay [6] and in assay [7] was “inactive” in each case. Further, the Potency entry (in assay [8]; in the assay with Aromatase (Homo sapiens); in [9]) was “inactive” in each case. Besides, in assay [2], the compound was called inactive.

In the case of `Nc1ncnc2c1ncn2[C@H]1CC[C@@H](CO)O1`, the Potency result in assay [1], in [3], in [4], in assay [5], in assay [6] and in [8] was “inactive” each time. For the same compound, the Potency entry (with Aromatase (Homo sapiens); in assay [9]) was “inactive” in each case. Besides, the outcome in assay [2] was inactive.

With `Brc1cc(Br)c(Oc2cc(Br)c(Br)cc2Br)cc1Br`, the Potency result in assay [1], in assay [3], in [4], in [5], in assay [6] and in assay [8] was “inactive” throughout. Besides, the compound was classed as inactive in assay [2].

Take `CC(C)=CC(=O)C=C(C)C`: the Potency entry in assay [1], in assay [3], in assay [4], in assay [5], in [6] and in [7] was “inactive” in each case. Besides, the Potency entry (in [8]; in the assay with Aromatase (Homo sapiens); in [9]) was “inactive” each time. Also, the compound was called inactive in assay [2].

On to `Clc1ccc(Nc2nnc(Cc3ccncc3)c3ccccc23)cc1`, for which the Potency in [1] was 13.3 µM (active); in assay [3] it was 26.8 µM [inconclusive] (active) and inactive; in [7], 21.1 µM (active) and 26.6 µM (active); with Aromatase (Homo sapiens) it was 5.31 µM (active) and 13.3 µM (active). The outcome in [2] was inactive. In addition, the Potency entry in assay [4], in [5], in assay [6], in assay [8] and in assay [9] was “inactive” each time.

Turning to `Nc1ccc(N=Nc2ccccc2)c(N)c1`, the Potency entry (in assay [1]; in assay [3]; in assay [4]; in assay [5]; in the assay with Aromatase (Homo sapiens)) was “inactive” each time. Besides, the outcome in assay [2] was inactive. The results for the Potency in assay [6], in [8] and in assay [9] were 0.336 µM (active), 26.7 µM (active) and 30 µM (active), respectively.
